Experimental findings from PubChem BioAssay AID504329 (Southern Research Specialized Biocontainment Screening …, 2011) are described below.

Out of some 340,000 compounds screened, about 1,000 (0.29%) were called active. The list is a sample of the results. Entries with a potency or affinity are not part of this list. A number with no mark means an inactive call. No stated cut-off is given here; in the data, inconclusive means inhibition above about 27% without an active follow-up result; inactive means below that.

The assay is described as follows: H1N1 influenza NS1A inhibitors, functional cell based assay (AID 504329). Conditions: percent inhibition, at 12.5 µM, hits give high values.
Regarding `Cc1cccc(NS(=O)(=O)c2cccc(C(=O)N3CCN(C/C=C/c4ccccc4)CC3)c2)c1`, the inhibition (as a rule, the change of the read-out against control, counted positive when it falls) was -7.79%.
In the case of `CCN(c1ccccc1)S(=O)(=O)c1ccc2c(c1)CCCN2C(C)=O`, the inhibition was 5.4%.
Turning to `CC(=O)CCCC(NS(=O)(=O)CCC(Cl)(Cl)Cl)c1ccccc1` (stereo not drawn), the inhibition was 1.88%.
For `Oc1ccccc1C=NCCCCCCN=Cc1ccccc1O`, the inhibition was -8.96%.
For `Oc1ccccc1C=NCCN=Cc1ccccc1O`, the inhibition was 18.6%.
As for `COc1cccc(CN(C)C(=O)c2ccc(OCC(=O)N3CCOCC3)c(OC)c2)c1`, the inhibition is -6.73%.
As to `COc1ccccc1OCc1nc2ccccc2[nH]1`, the inhibition was 1.78%.
For the compound `CCOC(=O)c1nc(Nc2ccc(Nc3ccccc3)cc2)c2ccccc2n1`, the inhibition was 10.9%.
As for `CCOC(=O)c1nc(Nc2ccc(N3CCOCC3)cc2)c2ccccc2n1`, the figure is -12.1%; as for `CCCCCC(=O)Nc1ccc(S(=O)(=O)Nc2nccc(C)n2)cc1`, -0.66%; as for `Cc1ccc2nc(C)cc(N3CCOCC3)c2c1`, -16.8%.
Take `Cc1csc(NC(=O)CSc2nnc(NC(=O)C3CC(=O)N(c4ccccc4)C3)s2)n1` (stereo not drawn): the inhibition was -4.67%.
As for `Cc1csc(NC(=O)CSc2ccc(-c3ccccc3)nn2)n1`, the figure is -3.27%; as for `O=C(CSc1ccc(-c2ccccn2)nn1)Nc1nccs1`, 4.83%.
For `O=C(CSc1ccc2nnc(-c3ccncc3)n2n1)Nc1nccs1`, the inhibition was -1.97%.
With `Cc1ccccc1NC(=O)CSc1ccc(-c2ccccn2)nn1`, the inhibition is 12.1%.
On to `Cc1ccc(NC(=O)CSc2ccc(-c3ccccn3)nn2)c(C)c1`, for which the inhibition was 3.42%.
Turning to `Cc1nnc(NC(=O)CSc2ccc3nnc(-c4ccccn4)n3n2)s1`, the inhibition was 15.4%.
Regarding `COc1ccc(C)cc1NC(=O)CSc1ccc(-c2cccnc2)nn1`, the inhibition is -8.69%.
On to `COc1ccc(NC(=O)CSc2ccc(-c3ccccn3)nn2)cc1OC`, for which the inhibition was 1.4%.
Consider `COc1cccc(N2CCN(C(=S)Nc3ccccc3)CC2)c1`, for which the inhibition is 4.19%.
In the case of `COc1ccc(CCNC(=O)COC(=O)c2ccc(C)s2)cc1`, the inhibition is -10%.
`COc1ccc(C(CNC(=O)C2CC(=O)N(Cc3ccc(C)cc3)C2)N(C)C)cc1` (stereo not drawn): the inhibition was -3.01%.
As for `O=C(NCCc1ccc(F)cc1)C1CCCCC1`, the inhibition is 2.71%.
Take `CCOC(=O)C1CCCN(C(=O)COc2ccc(N(C)S(=O)(=O)c3ccc(F)cc3)cc2)C1` (stereo not drawn): the inhibition is -23.6%.
`Cc1nnc(SCC(=O)Nc2ccc(Cl)cn2)n1Cc1ccccc1`: the inhibition is 1.7%.
As for `CCOC(=O)Nc1n[nH]c(NC(=O)OCC)c1[N+](=O)[O-]`, the inhibition was 8.99%.
Turning to `CO/N=C/C=C1/N(C)c2ccccc2C1(C)C`, the inhibition is 11.6%.
As for `CN1/C(=C\C=N\O)C(C)(C)c2ccccc21`, the figure is -7.5%.
In the case of `CN1/C(=C\C=Nc2ccc3ccccc3c2)C(C)(C)c2ccccc21`, the inhibition was 2.41%.
Consider `CN1/C(=C\C=Nc2ccccc2)C(C)(C)c2ccccc21`, for which the inhibition is -3.07%.
As to `Cc1ccc(-c2nc(CNC(=O)c3cc(C)on3)cs2)cc1`, the inhibition is -7.61%.
Consider `O=C(N/N=C/c1ccccc1)C1CCCN1C(=O)c1cc([N+](=O)[O-])cc([N+](=O)[O-])c1` (stereo not drawn), for which the inhibition is -6.49%.
Take `CNS(=O)(=O)c1cccc(C(=O)OCc2cc(=O)n3cc(Br)ccc3n2)c1`: the inhibition is 1.47%.
As to `CCCCCSc1cc(OC)c(CCN)cc1OC`, the inhibition is 15.3%.
For the compound `CCCCCSc1cc(OC)c(CCN(C)C)cc1OC`, the inhibition is 10.3%.
For the compound `NC(=O)NCc1cccs1`, the inhibition is -4.81%.
Turning to `O=C(O)COCc1nc2ccccc2[nH]1`, the inhibition is -15.3%.
Regarding `CC(C)N(Cc1nc2ccccc2[nH]1)C(C)C`, the inhibition was -21.7%.
The value for `CCn1c(SCC(=O)Nc2nccs2)nnc1-c1cccnc1` was -5.86%; that for `O=C(CNC1CCCCC1)Nc1ccc([N+](=O)[O-])cc1C(=O)Nc1ccccc1F` was -6.89%.
`COc1cc(NC(=O)c2cc([N+](=O)[O-])ccc2NC(=O)CNCc2ccccn2)cc(OC)c1`: the inhibition was -1.96%.
Consider `COc1ccc(NC(=O)c2cc([N+](=O)[O-])ccc2NC(=O)CNC2CCCCC2C)c(OC)c1` (stereo not drawn), for which the inhibition is -6.01%.
The value for `O=C(CN1CCN(c2ccccn2)CC1)Nc1ccc([N+](=O)[O-])cc1C(=O)Nc1ccccc1F` was 12%; that for `CCn1c(=O)c([N+](=O)[O-])c(NC2CCS(=O)(=O)C2)c2ccccc21` (stereo not drawn) was -2.22%; that for `CC(C)C(c1nnnn1C(C)(C)C)N1CCC(Cc2ccccc2)CC1` (stereo not drawn) was -3.35%.
Take `CCCN(CCC)Cc1c(C(=O)N/N=C/C(C)=C\c2ccccc2)nnn1-c1nonc1N`: the inhibition was 6.9%.
As for `COc1cc(/C=C(\NC(=O)c2ccccc2)C(=O)NC(C(=O)O)c2ccccc2)cc(OC)c1OC` (stereo not drawn), the figure is 2.4%; as for `Cc1ccccc1-c1nn[nH]n1`, -2.96%.
On to `Cc1ccc([N+](=O)[O-])c2cccnc12`, for which the inhibition is -5.17%.
Turning to `c1ccc2c(-c3nn[nH]n3)cccc2c1`, the inhibition was -2.59%.
With `Cc1ccc(NCc2ccc(O)c3ncccc23)cc1`, the inhibition is -2.47%.
The value for `CC(C)COCc1ccc(O)c2ncccc12` was 1.04%; that for `Cc1cccc(NCc2ccc(O)c3ncccc23)c1` was -1.23%; that for `O=[N+]([O-])c1ccc(O)c2cccnc12` was -3.9%.
Take `Cc1ccccc1NCc1ccc(O)c2ncccc12`: the inhibition is 11.8%.
Consider `Cc1ccccc1Nc1nc(-c2cccnc2)nc2ccccc12`, for which the inhibition is -4.04%.
The value for `CCOc1ccccc1-n1c(O)c(C=NCCCn2ccnc2)c(=O)[nH]c1=O` was 3.36%; that for `CN1CCC(N(C)C(=O)c2ccccc2F)CC1` was 17.7%.
Turning to `CN1CC2=Cc3ccccc3OC23Oc2ccccc2C=C3C1`, the inhibition was 3.84%.
As for `O=C(CCCOc1ccccc1)Nc1cccc(S(=O)(=O)N2CCCCC2)c1`, the figure is -17.5%; as for `CCN1CCN(C(=O)CS(=O)(=O)Cc2nc(-c3cccc(OC)c3)oc2C)CC1`, -5.29%.
As for `NC(=O)C1CCN(S(=O)(=O)Cc2ccccc2Cl)CC1`, the figure is 4.51%.
As to `COc1ccc(CNC(=O)c2cc(C)nn2-c2ccccc2)cc1`, the inhibition was 0.54%.
As for `COC(=O)c1ccc(Cn2nc(-c3ccccc3)ccc2=O)cc1`, the inhibition is -6.12%.
As for `O=C1OCC(c2ccccc2)=C1c1ccccc1[N+](=O)[O-]`, the figure is -4.03%; as for `COCCn1ccc2c(OCC(=O)NCCc3ccccc3)cccc2c1=O`, -4.46%.
The value for `CCCOCc1ccc(O)c2ncccc12` was -7.06%; that for `COCc1ccc(O)c2ncccc12` was 2.78%; that for `Oc1ccc(Cl)c2cccnc12` was -4.63%.
For the compound `Oc1ccc(F)c2cccnc12`, the inhibition is 3.59%.
Consider `Cc1ccsc1C1CC(=O)NC2=C1C(=O)CC(C)(C)C2` (stereo not drawn), for which the inhibition is -0.46%.
Regarding `Cc1ccc(CNC(=O)C2CCC(=O)N(CCc3cccc(F)c3)C2)s1` (stereo not drawn), the inhibition was 11.3%.
For `O=C(Nc1c2c(nn1-c1cccc(Cl)c1)CS(=O)(=O)C2)c1ccc2c(c1)OCO2`, the inhibition is 0.57%.
As for `Cc1nn(-c2ccccc2)c(C)c1/C=N/NC(=O)c1ccccc1O`, the figure is 6.87%; as for `Cc1nn(-c2ccccc2)c(C)c1/C=N/NC(=O)c1cc(O)cc(O)c1`, -10.7%; as for `Cc1ccc(-c2cc(C(=O)N/N=C/c3c(C)nn(-c4ccccc4)c3C)[nH]n2)cc1`, 11.2%.
Take `Cc1nn(-c2ccccc2)c(C)c1/C=N/NC(=O)c1cc(-c2ccccc2)n[nH]1`: the inhibition is -0.6%.
Take `Cc1nn(-c2ccccc2)c(N2CCCC2)c1/C=N/NC(=O)c1cc2ccccc2cc1O`: the inhibition is 2.95%.
For `Cc1nn(-c2ccc(F)cc2)c(Cl)c1/C=N/NC(=O)c1ccc(O)cc1`, the inhibition is 9.96%.
As for `COc1ccc(-c2nc(CS(=O)CC(=O)N3CCN(C)CC3)c(C)o2)cc1OC` (stereo not drawn), the inhibition is -3.22%.
Take `COc1ccc(CCCc2nnc(SCC(=O)Nc3cc(C)c(C)cc3Br)o2)cc1`: the inhibition is -5.67%.
For `O=C(CS(=O)(=O)Cc1ccccc1)N1CCN(C(=O)c2ccco2)CC1`, the inhibition was -6.89%.
Take `Cc1ccc(S(=O)(=O)N/N=C(\c2ccccc2)c2cccnc2)cc1`: the inhibition was -2.16%.
As to `COc1ccccc1-n1cc2c([N+](=O)[O-])cc([N+](=O)[O-])cc2n1`, the inhibition was 41.1%.
Turning to `CNc1c([N+](=O)[O-])cnn1-c1ccccc1Cl`, the inhibition is -8.09%.
The value for `COc1ccc(C(=O)Nc2nc(-c3ccc([N+](=O)[O-])cc3)c(-c3ccc(OC)cc3)s2)cc1` was -6.06%; that for `Nc1nn(-c2ccccc2)nc1C(=O)OCc1ccccc1F` was 1.7%; that for `CC(=O)c1sc(NC(=O)c2ccc(Cl)cc2)nc1C` was 0.95%.
Take `CC1CN(c2ccc([N+](=O)[O-])cc2C(=O)N2CCOCC2)CC(C)N1` (stereo not drawn): the inhibition is -4.9%.
For the compound `CC(=O)Nc1cccc(NC(=O)CSc2nnc3ccc(-c4cccnc4)nn23)c1`, the inhibition was 2.74%.
The value for `CC1(C)Nc2ccc(O)cc2-c2c1ssc2=S` was 19%; that for `CCOc1ccc2c(c1)-c1c(ssc1=S)C(C)(C)N2` was 21.5%; that for `CC1CCCN(C(=O)CNC(=O)c2cccs2)C1` (stereo not drawn) was -11.6%.
Take `O=Cc1ccc(Cl)c(Cl)c1`: the inhibition was -13.3%.
For the compound `COc1ccc(C)cc1NCC(=O)Nc1ccc(C(C)(C)C)cc1`, the inhibition is -0.26%.
The value for `O=C(COc1cccc2ccccc12)N1CCN(c2ccccn2)CC1` was 0.39%; that for `O=C(CSc1nccc2ccccc12)N1CCN(c2ccccn2)CC1` was 9.51%.
